# Screens: PubChem BioAssay, National Center for Advancing Translational Sciences (NCATS)
# Hits are enriched below; roughly 19% of the tested compounds scored in any of these assays.
# TDP1 cell CPT – DT40-hTDP1 cell growth loss with CPT | Potency, µM (titrated, usually from 46.2 µM), for the others: at the top dose activity change, negative = growth inhibition, hits mostly inhibitors | chicken DT40 Tdp1-/-;hTDP1 cells + 20 nM CPT, ATP luminescence, 48 h | 420,000 tested, 12% active; further: potency means the concentration at half of the fitted maximal effect; nearly all actives have a fitted effect of over 55% in size
#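 Chicken DT40 Tdp1-/- cells stably complemented with human TDP1 were seeded at 400 cells/well in medium containing 20 nM camptothecin, exposed to pin-transferred compounds, and grown at 37 °C for at least 48 hr. Viability was read as ATP luminescence.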
# IL1B secr inh – inflammasome signaling inhibition, IL-1 beta readout | THP-1 LPS/ATP IL-1B secretion, AlphaLISA, 16 h; stronger effect = lower value | AID 743279 | activity change, % at 57.5 µM | 360,000 tested, 4.7% active; in the data active means activity change below about -50%; inconclusive means mostly about -30% to -49%
#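 THP-1 cells pretreated 1 hr with compounds (up to 57.5 uM final), then stimulated with LPS (250 ng/mL final) plus ATP (1.25 mM final); secreted IL-1B measured by AlphaLISA after 16 hr, decreased signal indicating inhibition.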
# HT1080 IDH1KD tx – kills HT-1080 cells with IDH1 knockdown; HT-1080 IDH1 knockdown viability, ATP luminescence, 48 h; Potency, µM (series often up to 46.1 µM), for the others: top-dose activity, negative = toxicity, most hits filed as cytotoxic; 360,000 tested, 2% active;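 further: potency means the concentration at half of the fitted maximal effect; 0% = DMSO wells and -100% = cell-free medium wells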
#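 HT-1080-IDH1KD cells (IDH1 knocked down), 750/well in RPMI with 5% FBS, treated with compound 48 h at 37 degrees C. Viability by CellTiter-Glo luminescence, normalised to DMSO and no-cell wells; concentration-response curves classed.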
# HT1080-NT tox – kills 2HG-producing HT-1080-NT fibrosarcoma cells; HT-1080-NT fibrosarcoma viability, CellTiter-Glo ATP luminescence, 48 h; Potency, µM (highest dose often 46.1 µM), without a hit: at the highest dose activity, negative = less viability, most hits filed as cytotoxic; 360,000 tested, 1.6% active; AID 686970;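 further: NT is the 2HG producing partner of a matched IDH1 knockdown line; potency means the concentration at half of the fitted maximal effect; 0% = DMSO-treated cells and -100% = media-only wells without cells; nearly all actives have a fitted effect of over 55% in size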
#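 Read-out is CellTiter-Glo luminescence after 10 minutes at room temperature, following 48 hours' compound treatment of HT-1080-NT cells (750 cells/well, RPMI, 5% FBS, 37 degrees C).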
# DT40 TDP1 no CPT – qHTS for Inhibitors of human tyrosyl-DNA phosphodiesterase 1 (TDP1): qHTS in cells in absence of CPT. DT40 Tdp1-/- hTDP1 cells, no CPT, ATP luminescence, 48 h. Potency, µM (doses to about 46.2 µM), inactives show top-dose activity change, negative = growth inhibition, most hits filed as inhibitors. 420,000 tested, 15% active. AID 686978, 2013; further: potency means the concentration at half of the fitted maximal effect; nearly all actives have a fitted effect of over 55% in size
#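 Camptothecin absent (DMSO only). Human TDP1-complemented DT40 knockout cells, 400 cells/well, 37 °C for minimum 48 hr; ATP measured via CellTiter-Glo, 30 min dark incubation, luminescence.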
# An asterisk follows results filed as active; i = inactive; ? = inconclusive; . = not tested or not shown; [ ] = remark or other dose. Unless noted, the call rests on the fitted dose curve; in most records, active means well fitted curve in the direction sought with a large enough effect; inconclusive means small, poorly fitted or top-dose-only effect, or another doubt; inactive means no such curve, though single readings can be large; an effect the other way counts as inactive or inconclusive. Unless noted, on the % scale 0 is the no-effect control and ±100 the full control effect.
SMILES,TDP1 cell CPT,IL1B secr inh,HT1080 IDH1KD tx,HT1080-NT tox,DT40 TDP1 no CPT
Cc1ccc(NC(=O)Nc2nnc(N3CCCC3)s2)cc1C,-1.3%,.,.,.,-10.8%
CS(=O)(=O)N1Cc2ccccc2CC1C(=O)Nc1ccccc1C(N)=O (configuration not stated),23.1µM*,19.3,10.0%,2.7%,-22.7%
O=C(CCC(=O)Nc1ccc(F)cc1)N/N=C/c1ccccc1O,?,150.4,-15.9%,-1.2%,?
C[C@H]1CN([C@@H](C)CO)S(=O)(=O)c2ccc(C#CC3(O)CCCC3)cc2O[C@@H]1CN(C)C(=O)Cc1cccnc1,-24.2%,30.3,6.5%,2.1%,-19.1%
Cc1c(C(=O)NN)nc2ccccn12,-4.0%,12.6,-5.6%,-0.4%,-2.7%
CS(=O)(=O)N1CCN(C/C=C/c2ccccc2)CC1,-25.4%,-15.4,-2.3%,-2.7%,?
COc1cccc(OC)c1C(=O)NCCc1ccccc1,-2.6%,25.3,-2.0%,-1.8%,-2.8%
O=C(Nc1ccc2nc3n(c(=O)c2c1)CCCC3)c1cc([N+](=O)[O-])ccc1F,2.06µM*,-104.9*,?,-19.8%,1.84µM*
O=C(Cc1cccs1)N1CCCC(c2nc3c(nnn3Cc3ccc(F)cc3)c(=O)[nH]2)C1 (configuration not stated),-24.6%,0.0,-7.2%,2.8%[9.24 µM],0.7%
CC(C)Oc1cc(F)ccc1-c1cc(C(=O)NCCc2ccncc2)[nH]n1,18.4µM*,-9.0,23.4%,2.0%,?
COc1ccccc1NC(=O)Nc1nc(CC(=O)NCc2cccnc2)cs1,?,3.9,4.2%,-0.9%,-14.1%
NC(=O)C1CCN(c2oc(-c3cccs3)nc2S(=O)(=O)c2ccc(Cl)cc2)CC1,11.0%,-54.7*,-14.4%,2.2%,0.5%
C=Cc1ccc(Cn2c(C)c(C(=O)NCc3cccc(C)c3)sc2=O)cc1,-33.2%,0.0,?,-20.7%,-12.6%
CCCCC(=O)N(C)c1c(C)nc2ccc(C(=O)N3CCNC(=O)C3)cn12,-11.9%,15.5,14.2%,23.5%,-14.4%
O=C(Nc1ccc2nc3n(c(=O)c2c1)CCCC3)c1cccc([N+](=O)[O-])c1,8.7%,-5.8,1.9%,11.2%,-12.5%
COC(=O)c1ccc(NC(=S)NCCc2ccc(OC)cc2)cc1,?,-20.7,-7.7%,-7.2%,3.66µM*
COc1cccc(-c2cc(C(=O)NCC3CCCO3)c3ccccc3n2)c1 (configuration not stated),-19.3%,24.0,6.5%,5.7%,18.4µM*
Fc1ccc(C(CCCn2nnc(-c3cccnc3)n2)c2ccc(F)cc2)cc1,16.4µM*,?,?,-16.4%,20.6µM*
CC(=O)NC(c1ccccc1)c1nc(-c2cc(F)cc(F)c2)cs1 (configuration not stated),-10.0%,?,-15.9%,-5.7%,-15.0%
Cc1nn(CC(=O)N/N=C/c2cccs2)c(C)c1[N+](=O)[O-],2.8%,-23.9,3.2%,8.2%,-27.9%
C[C@@H](CSc1ccccc1)CN1CC[C@H](C(C)(C)C)CCC1=O,?,-11.3,16.8%,0.0%,17.8µM*
COc1ccc(-c2ccc(NS(=O)(=O)c3ccccc3Cl)cc2)nn1,20.6µM*,.,.,.,18.4µM*
C=CCOc1ccccc1OCC(O)CNC(C)C (configuration not stated),-25.4%,-15.8,20.1%,22.8%,-26.1%
CCc1ccccc1Nc1nn2c(=O)c3ccc(C(=O)NCc4ccccc4OC)cc3nc2s1,11.6µM*,.,.,.,?
Cc1cc(N2CCN(c3ccccc3)CC2)nc(-n2nc(C)cc2C)n1,4.61µM*,-7.6,1.12µM*,0.708µM*,5.17µM*
